Assay results reported in PubChem BioAssay (Tox21).
Inconclusive results are not listed. Calls of active or inactive are those of the source. Calls come from the whole dose curve; as a rule, active = well fitted curve in the direction sought with a large enough effect in the repeat runs; inconclusive = weak or mixed curves; inactive = no such curve, though single readings can be large; an effect the other way counts as inactive or inconclusive.

Key:
[1] = qHTS RealTime-Glo MT Cell Viability Assay in HEK293 cells - 16 hour (AID 1224872); note: top concentration of the series differs between compounds; nearly all actives have a fitted effect of over 50% in size
Method in brief: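 HEK293 cells seeded with NanoLuc/prosubstrate reagent, rested 5 h at 37 C, then dosed and kept at 37 C up to 40 h. Nonlytic real-time luminescence from viable cells read at 0, 8, 16, 24, 32 and 40 h.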

[2] = qHTS RealTime-Glo MT Cell Viability Assay in HepG2 cells - 8 hour (AID 1224873); note: nearly all actives have a fitted effect of over 55% in size
Method in brief: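 HepG2 cells (600/well) mixed with RealTime-Glo MT reagent, settled 5 h at 37 C/5% CO2 before compound addition. Nonlytic NanoLuc luminescence from viable-cell prosubstrate reduction read repeatedly during 40 h treatment at 37 C.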

[3] = qHTS RealTime-Glo MT Cell Viability Assay in HEK293 cells - 40 hour (AID 1224874); settings: RealTime-Glo luminescence; max response: active compounds read low; note: nearly all actives have a fitted effect of over 50% in size
Method in brief: (§1)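 Luminescence readout at each listed time point; HEK293, 600 cells/well, RealTime-Glo MT reagent added with cells; compounds pinned (23 nL in DMSO) after 5 h at 37 C; continuous culture at 37 C.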

[4] = A CellTox Green Cytotoxicity Assay to monitor cytotoxicity in HepG2 cells - 16 hour (AID 1224876); note: nearly all actives have a fitted effect of over 45% in size
Method in brief: (§2)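 HepG2, 600 cells/well premixed w/ CellTox Green; 5 h settle, 37 C/5% CO2; pintool cpd add (DMSO); 37 C, 40 h; fluorescence read at 0, 8, 16, 24, 32, 40 h.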

[5] = qHTS RealTime-Glo MT Cell Viability Assay in HepG2 cells - 32 hour (AID 1224877); note: nearly all actives have a fitted effect of over 55% in size
Method in brief: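 HepG2 cells (600/well) were dispensed with RealTime-Glo reagents, incubated 5 h at 37 °C, then treated with compounds in DMSO for up to 40 h. Nonlytic NanoLuc luminescence reflecting viable cells was read at each stated time point.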

[6] = A CellTox Green Cytotoxicity Assay to monitor cytotoxicity in HepG2 cells - 24 hour (AID 1224878); note: nearly all actives have a fitted effect of over 45% in size
Method in brief: as §2

[7] = A CellTox Green Cytotoxicity Assay to monitor cytotoxicity in HepG2 cells - 40 hour (AID 1224879); note: nearly all actives have a fitted effect of over 40% in size
Method in brief: as §2

[8] = qHTS RealTime-Glo MT Cell Viability Assay in HEK293 cells - 0 hour (AID 1224880); note: top concentration of the series differs between compounds; nearly all actives have a fitted effect of over 45% in size
Method in brief: as §1

[9] = A CellTox Green Cytotoxicity Assay to monitor cytotoxicity in HEK293 cells - 24 hour (AID 1224875); note: series mostly up to about 77 µM; nearly all actives have a fitted effect of over 45% in size
Method in brief: (§3)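 Read-out: fluorescence of a cell-impermeant cyanine dye staining DNA of dead cells, proportional to cytotoxicity. HEK293, 600 cells/well with reagent, compound (23 nL DMSO) added after 5 h; reads at 0, 8, 16, 24, 32, 40 h.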

[10] = A CellTox Green Cytotoxicity Assay to monitor cytotoxicity in HEK293 cells - 32 hour (AID 1224881); note: nearly all actives have a fitted effect of over 40% in size
Method in brief: as §3
% is set by controls: 0 for no effect and ±100 for the full control effect.

O=C(O)CNC(=O)c1ccccc1
inactive: Potency [1] | outcome [2] | max response [3] -1.85% | outcome [4] | Potency [5] | outcome [6] | Potency [7] | Potency [8]

C=CC(=O)OCCCl
inactive: Potency [1] | outcome [2] | max response [3] 21% | outcome [9] | outcome [4] | outcome [6] | Potency [8] | outcome [10]

CCCCOCCOC(=O)COc1cc(Cl)c(Cl)cc1Cl
inactive: Potency [1] | outcome [2] | max response [3] 4.7% | outcome [4] | Potency [5] | outcome [6] | Potency [7] | Potency [8] | outcome [10]

CC(COc1ccccc1)NN (configuration not stated)
inactive: Potency [1] | outcome [2] | max response [3] 2.34% | outcome [9] | outcome [4] | outcome [6] | Potency [8] | outcome [10]

COc1cc(C(=O)OC(COCCC(C)C)CN2CCOCC2)cc(OC)c1OC (configuration not stated)
inactive: Potency [1] | outcome [2] | max response [3] -2.35% | outcome [4] | Potency [5] | outcome [6] | Potency [7] | Potency [8] | outcome [10]

CCN(C=O)CC
inactive: Potency [1] | outcome [2] | max response [3] 2.6% | outcome [9] | outcome [4] | Potency [8]

C[C@H]1C[C@H]2[C@@H]3CCC4=CC(=O)C=C[C@]4(C)[C@H]3C(=O)C[C@]2(C)[C@@]1(O)C(=O)CO
inactive: Potency [1] | outcome [2] | max response [3] 0.535% | outcome [4] | Potency [5] | outcome [6] | Potency [8]

NC(=O)N1c2ccccc2CC(=O)c2ccccc21
inactive: Potency [1] | outcome [2] | max response [3] 2.12% | outcome [9] | outcome [4] | Potency [8] | outcome [10]

CC(N)C12CC3CC(CC(C3)C1)C2 (configuration not stated)
inactive: Potency [1] | outcome [2] | max response [3] -3.62% | outcome [4] | Potency [5] | outcome [6] | Potency [7] | Potency [8] | outcome [10]

CCCOC(=O)CC
inactive: Potency [1] | outcome [2] | max response [3] 8.31% | outcome [4] | Potency [5] | outcome [6] | Potency [7] | Potency [8]

CC(=O)OCC(=O)[C@@]1(O)[C@H](C)C[C@H]2[C@@H]3CCC4=CC(=O)C=C[C@]4(C)[C@@]3(F)[C@@H](O)C[C@@]21C
inactive: Potency [1] | outcome [2] | max response [3] 5.93% | outcome [4] | Potency [5] | outcome [6] | Potency [7] | Potency [8] | outcome [10]

CC(C)CCCO
inactive: Potency [1] | outcome [2] | max response [3] 9.91% | outcome [4] | Potency [5] | outcome [6] | Potency [7] | Potency [8] | outcome [10]

CCCCCCCCCC[N+](C)(C)[O-]
inactive: Potency [1] | outcome [2] | max response [3] -6.97% | outcome [9] | Potency [5] | Potency [8]

C=CCCCCCCCCC(=O)OCC
inactive: Potency [1] | outcome [2] | max response [3] 3.1% | outcome [4] | Potency [5] | outcome [6] | Potency [7] | Potency [8] | outcome [10]

C[N+](C)(CCOc1ccccc1)Cc1cccs1
inactive: Potency [1] | outcome [2] | max response [3] 6.59% | outcome [9] | Potency [8] | outcome [10]

COc1cccc(OC)c1C(=O)N[C@@H]1C(=O)N2[C@@H]1SC(C)(C)[C@@H]2C(=O)O
inactive: Potency [1] | outcome [2] | max response [3] 4.53% | outcome [4] | Potency [5] | outcome [6] | Potency [7] | Potency [8] | outcome [10]

CN1C(C)(C)CC(O)CC1(C)C
inactive: Potency [1] | outcome [2] | max response [3] 2.49% | outcome [4] | Potency [5] | outcome [6] | Potency [7] | Potency [8] | outcome [10]

O=C(O)CCCC[P+](c1ccccc1)(c1ccccc1)c1ccccc1
inactive: Potency [1] | outcome [2] | max response [3] -10.4% | outcome [9] | Potency [5] | Potency [8] | outcome [10]

O=C(O)CCSCCC(=O)O
inactive: Potency [1] | outcome [2] | max response [3] 0.716% | outcome [9] | outcome [4] | outcome [6] | Potency [8] | outcome [10]

CN(C)CCN(C)CCN(C)C
inactive: Potency [1] | outcome [2] | max response [3] 4.88% | outcome [4] | Potency [5] | outcome [6] | Potency [7] | Potency [8] | outcome [10]

Cc1ccc(C(=O)c2ccc(CC(=O)O)n2C)cc1
inactive: Potency [1] | outcome [2] | max response [3] 1.68% | outcome [9] | Potency [8] | outcome [10]

CC(C)C[C@@H](N)C(=O)O
inactive: activity change, negative = cytotoxicity [1] 5.2% [at 15.8 µM] | viability change, negative = cytotoxic [2] 0.12% [at 15.8 µM] | max response [3] 5.97% | cytotoxicity increase [4] -14.3% [at 15.8 µM] | activity change, negative = cytotoxic [5] 4.67% [at 15.8 µM] | cytotoxicity [6] -14.3% [at 15.8 µM] | activity change, negative = cytotoxicity [8] 5.62% [at 15.8 µM] | cytotoxicity increase [10] -1.55% [at 15.8 µM]

NCCCC[C@H](N[C@@H](CCc1ccccc1)C(=O)O)C(=O)N1CCC[C@H]1C(=O)O
inactive: Potency [1] | outcome [2] | outcome [4] | Potency [5] | outcome [6] | Potency [7] | Potency [8] | outcome [10]

Cc1cccc(C)c1NC(=O)CC12CCCN1CCC2
inactive: Potency [1] | outcome [2] | max response [3] 5.91% | Potency [5] | Potency [8] | outcome [10]

O=C1c2ccccc2C(=O)c2cc(O)ccc21
inactive: outcome [2] | outcome [4] | Potency [5] | outcome [6] | Potency [7] | Potency [8]

Cc1nc2ccc(CN(C)c3ccc(C(=O)N[C@@H](CCC(=O)O)C(=O)O)s3)cc2c(=O)[nH]1
inactive: Potency [1] | outcome [2] | outcome [4] | Potency [5] | outcome [6] | Potency [7] | Potency [8] | outcome [10]
